Assay results from ChEMBL document CHEMBL4513216, “Probing the Open Global Health Chemical Diversity Library for Multistage-Active Starting Points for Next-Generation Antimalarials” (ACS Infect Dis, 2020).
In all, about 69,000 compounds went through this assay and about 8,600 (12%) showed an effect of 50% or more. The sample as a whole holds a higher share of strong results than the screen did.

The compounds below were run on Plasmodium berghei (assay: Screen against P. berghei liver stage (PbLuc), transformed with Luciferase, at 10uM). Details: tested at 10 uM.
Assay type: functional, HepG2
Work on CN(C)C(=O)[C@H]1C[C@H]2CN(C(=O)NCC3CCCCC3)C[C@@H]1O2 yielded an INHIBITION of -36%.
For c1ccc(N2CCCC3(COCCN(c4nccs4)C3)C2)nc1 (centres undefined), the INHIBITION was 68.5%.
Work on CCOCC1CN(C(=O)c2cscn2)Cc2cnn(CC3CC3)c21 (centres undefined) yielded an INHIBITION of 56.7%.
CCN(Cc1nc(COC)no1)C(=O)CCNC(=O)c1ccccc1F was tested, and the INHIBITION was 58.1%.
Work on Cn1cccc1C(=O)N1CCC2(CCCN2Cc2ccccc2)CC1 yielded an INHIBITION of 45.3%.
For Cc1cc(=O)[nH]c(-n2nc(-c3cccs3)cc2N)n1, the INHIBITION was 20.9%.
Compound COc1ccc(C(=O)Nc2cnn(CCN3CCOCC3)c2)c(O)c1 has an INHIBITION of 29.5%.
COC[C@@H]1CCCN1C(=O)CCc1c(C)nn(C)c1C was tested, and the INHIBITION was 8.7%.
For COc1ccc(C(=O)NS(=O)(=O)c2cc(Cl)sc2Cl)cc1OC(F)F, the INHIBITION was 27.7%.
CCOc1cc(=O)n2c(c1C(=O)OCc1cccc(C)c1)CCCC2 gave an INHIBITION of 43.8%.
With Cc1noc(CN2CCC(Cc3ccc(F)cc3)CC2)n1 the INHIBITION was 57.2%.
For CC(C)c1noc(C(C)N2CCN(Cc3noc(C4CC4)n3)CC2)n1 (centres undefined), the INHIBITION was 27.6%.
For COc1ccccc1C(O)CNC(=O)Nc1cccnc1OC (centres undefined), the INHIBITION was -13.5%.
In the case of CNC(=O)c1cc2c(nc1N(C)C)CCN(c1ncc(C)cn1)CC2, the INHIBITION is reported as 57.5%.
Compound Cc1cc(C)n(CCCC(=O)N2CCc3ncc(Cl)cc3C2)n1 has an INHIBITION of -50.2%.
With CN(Cc1ccco1)C[C@H]1OC[C@@H]2CCN(Cc3ccncc3)C[C@@H]21 the INHIBITION was -46.8%.
For CC(C)c1nc(CN2CCCN(c3nccs3)CC2)no1, the INHIBITION was 25.4%.
CC(C)(CO)CCCNC(=O)NC1(C)Cc2ccccc2C1 was tested, and the INHIBITION was 47.2%.
With Cc1ncc2c(n1)CN(CC(O)COc1ccc(C#N)cc1)CC2 (centres undefined) the INHIBITION was -78%.
Cc1cc(C(=O)N2CC[C@@H]3CN(CCC(C)C)S(=O)(=O)[C@@H]3CC2)no1 was tested, and the INHIBITION was 6.27%.
CN1CC(=O)N(c2cccc(F)c2)CC12CCN(Cc1cccnc1)C2 (centres undefined) was tested, and the INHIBITION was 1.58%.
For CCNC(=O)[C@@H]1C[C@@H](N)CN1C(=O)Cc1cc(C)ccc1C, the INHIBITION was 11.2%.
Compound Cn1cc(C(=O)N2CCCC(c3ccncc3)C2)cn1 (centres undefined) has an INHIBITION of -16.5%.
Work on COc1cccc(CNCc2nc3ccccc3c(=O)[nH]2)c1 yielded an INHIBITION of 16.5%.
With Cc1cc(C)nc(N2CCC(c3nnc(CN(C)C)n3C3CC3)CC2)n1 the INHIBITION was -46.8%.
Compound COc1cccc([C@@H]2CCN(Cc3cccc(C)n3)C[C@H]2O)c1 has an INHIBITION of -3.83%.
Work on CN1CCN(Cc2cn3c(n2)CN(C(=O)c2cccn2C)CC3)CC1 yielded an INHIBITION of 54.7%.
Work on CCOc1cc(Cl)ccc1CNC(=O)N(C)CC(C)(C)O yielded an INHIBITION of 25.2%.
With Cc1ncc(C(=O)N2CCOC(C(=O)N3CCCCC3)C2)c(C)n1 (centres undefined) the INHIBITION was -5.6%.
OCc1cn(CC2CCN(C3CCSC3)CC2)nn1 (centres undefined) showed an INHIBITION of -14.1%.
In the case of Cc1cc(C)nc(CN(C)C(=O)C(c2cccnc2)N2CCCC2)c1 (centres undefined), the INHIBITION is reported as 61.9%.
With Cc1ccoc1C(=O)N1C[C@@H](OCC2CCOCC2)[C@H]2OCCC[C@H]21 the INHIBITION was 57.1%.
Cc1nc(CN2CCN(c3ccc4nncn4n3)C(C)C2)oc1C (centres undefined) gave an INHIBITION of 7.27%.
Cc1ccc(Oc2cc(F)ccc2O[C@@H]2CCC[C@@H](N)[C@H]2O)cc1 gave an INHIBITION of 94.1%.
With CCCn1ncc(C(=O)N2CCN(C3Cc4ccccc4C3)CC2)c1C the INHIBITION was -20.8%.
For CCOc1cc(CNc2cc(-c3nc(C)no3)ccn2)ccc1OC, the INHIBITION was 1.84%.
CC(C)C1CN(S(=O)(=O)C2CC2)CCCN1Cc1ccc(F)cc1 (centres undefined) was tested, and the INHIBITION was 45.6%.
CCOc1cc(CN(C)CCOC)ccc1OC(F)F gave an INHIBITION of 43.5%.
CN(C)Cc1cc(C2CCCCN2S(=O)(=O)c2cccc(Cl)c2)nn1C (centres undefined) was tested, and the INHIBITION was 37.8%.
CC[C@@H](Cn1ncc2ccccc2c1=O)NC(=O)c1cnccn1 showed an INHIBITION of -3.94%.
For Cc1cc(C)nc(N2CCC(C(=O)Nc3n[nH]c(C)n3)CC2)n1, the INHIBITION was 47.3%.
With COc1cc(CN2CC[C@@]3(CCCO3)[C@@H](O)C2)ccc1F the INHIBITION was 44.9%.
CC(C)CNC(=O)c1cc(C2CC2)nc2onc(C3CCNCC3)c12 was tested, and the INHIBITION was 13.5%.
Work on Cc1cc(NCc2cccc(C#N)c2)ccc1C(N)=O yielded an INHIBITION of -0.759%.
For CN(C)c1cc(CNC(=O)Nc2ccc(N3CCCC3)nc2)ccn1, the INHIBITION was 69.7%.
CCN(CC)C(=O)Cn1ccc2cc(NC(=O)C3CCCCC3)ccc21 gave an INHIBITION of -3.202%.
Compound CCN(C(=O)CN1CCCC1c1c(C)nn(C)c1OC)C1CC1 (centres undefined) has an INHIBITION of -23.3%.
Compound COCCNC(=O)Cc1cnc(-n2cccc2)s1 has an INHIBITION of 41.1%.
CCCn1nnnc1CN1Cc2ccccc2CC1c1nnc(C)o1 (centres undefined) gave an INHIBITION of -25.6%.
COCCN1CC2(CCCN(C(=O)CCCc3cccs3)C2)CCC1=O (centres undefined) was tested, and the INHIBITION was 25.1%.
Cc1cccc(C)c1NCc1noc(C2CC2)n1 gave an INHIBITION of 36.3%.
For Cc1noc(C)c1-c1cncc(CC2CCN(C(=O)c3cc[nH]n3)C2)n1 (centres undefined), the INHIBITION was 22%.
Compound CN(CC(=O)Nc1cc(-c2cc(Cl)cc(Cl)c2)[nH]n1)S(C)(=O)=O has an INHIBITION of -51.9%.
Work on CC(=O)Nc1cnc(-n2ccnc2)nc1 yielded an INHIBITION of 13.8%.
Cc1cc(NC(=O)C(C)C)n(-c2nc(C)c(C)c(=O)[nH]2)n1 showed an INHIBITION of 93.2%.
COc1ccnc(CN2CCCC(CCc3ccccc3)C2)c1OC (centres undefined) gave an INHIBITION of 75.7%.
In the case of Cc1nc(-n2nc(C3CC3)cc2NC(=O)C(C)C)[nH]c(=O)c1C, the INHIBITION is reported as 93.2%.
O=C(c1cccnc1)N1Cc2[nH]nc(COCCO)c2C1 was tested, and the INHIBITION was 40.8%.
With O=C(C1CC1)N1CCC(Nc2nc(O)cc(-c3ccsc3)n2)CC1 the INHIBITION was -5.78%.
CN(C)CC(=O)N1CCC2(CCc3cc(-c4cccnc4)ccc32)CC1 was tested, and the INHIBITION was 15.3%.
With CCN1CCN(c2ncc(-c3cc(C)no3)c(-c3ccc(C)s3)n2)CC1 the INHIBITION was 57.4%.
Work on CC(Cn1cccn1)n1cnc2ccc(F)cc2c1=O (centres undefined) yielded an INHIBITION of 35%.
For CCn1ncnc1C1CC(=O)NCc2nc(N3CCCC3)sc21 (centres undefined), the INHIBITION was -32.5%.
Work on Cc1csc2c(=O)n3c(nc12)CCN(C(=O)c1ccccn1)CC3 yielded an INHIBITION of 35.2%.
Cc1nc(CN2CCc3ncnc(C4CC4)c3CC2)cs1 showed an INHIBITION of 15.9%.
Compound CCN1CCc2[nH]cnc2C12CCN(Cc1ccc3nsnc3c1)CC2 has an INHIBITION of 23.6%.
Cc1ocnc1C(=O)N1CCC2(CC1)c1nc[nH]c1CCN2CC(C)C gave an INHIBITION of 47.4%.
Work on CNS(=O)(=O)c1cccc(C(C)NCc2ccncc2)c1 (centres undefined) yielded an INHIBITION of 32.9%.
CNc1cc(C2CCCN2C(=O)CCc2ccccc2F)ccn1 (centres undefined) was tested, and the INHIBITION was 22%.
With CN1C[C@H]2N(c3ncccn3)CCC[C@@]2(C(=O)NCC2CC2)C1 the INHIBITION was 67.5%.
Work on Cc1cc(N(C)C)nc(C2(C)CCCN2C(=O)c2ccccc2)n1 (centres undefined) yielded an INHIBITION of 15.9%.
Work on O=C1c2c(O)cc(O)cc2O[C@@H](c2ccc(O)cc2)[C@@H]1O yielded an INHIBITION of 70.8%.
In the case of CCCC(=O)NCC(Cc1cccc(F)c1)N1CCCC1=O (centres undefined), the INHIBITION is reported as 8.31%.
For CCS(=O)(=O)CCN1CCC(N(C)Cc2noc(C(C)C)n2)C1 (centres undefined), the INHIBITION was 21.2%.
